Assay outcomes deposited in PubChem BioAssay by several laboratories.
Rows were chosen to be rich in hits. Some 4.6% of all compounds tested hit in one or more screens of this group.
HSF-1 act – HSF-1 activators, primary screen, NIH3T3-HGL cells, MG132 stress, luminescence, single point; NIH3T3-HGL HSF-1 luciferase reporter, 8 h; 100% = twice DMSO control signal; activation, % at 9 µM; hit rate 1.7% among 300,000;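 active = mean replicate activation of at least 50% with a set share of replicates each reaching 50%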;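 also: 0% = median of the neutral control wells and 100% = twice that signal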
AHR act – AHR activators, primary screen, cell-based, luminescence, luciferase reporter, human. Aryl hydrocarbon receptor (Homo sapiens), P35869. AHR-responsive luciferase reporter cells. activation, % at 5 µM. hit rate 2.5% among 320,000; in the data active = activation above about 47%;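 also: 0% = vehicle wells and 100% = reference agonist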
Target sequence (P35869 whole entry, looked up): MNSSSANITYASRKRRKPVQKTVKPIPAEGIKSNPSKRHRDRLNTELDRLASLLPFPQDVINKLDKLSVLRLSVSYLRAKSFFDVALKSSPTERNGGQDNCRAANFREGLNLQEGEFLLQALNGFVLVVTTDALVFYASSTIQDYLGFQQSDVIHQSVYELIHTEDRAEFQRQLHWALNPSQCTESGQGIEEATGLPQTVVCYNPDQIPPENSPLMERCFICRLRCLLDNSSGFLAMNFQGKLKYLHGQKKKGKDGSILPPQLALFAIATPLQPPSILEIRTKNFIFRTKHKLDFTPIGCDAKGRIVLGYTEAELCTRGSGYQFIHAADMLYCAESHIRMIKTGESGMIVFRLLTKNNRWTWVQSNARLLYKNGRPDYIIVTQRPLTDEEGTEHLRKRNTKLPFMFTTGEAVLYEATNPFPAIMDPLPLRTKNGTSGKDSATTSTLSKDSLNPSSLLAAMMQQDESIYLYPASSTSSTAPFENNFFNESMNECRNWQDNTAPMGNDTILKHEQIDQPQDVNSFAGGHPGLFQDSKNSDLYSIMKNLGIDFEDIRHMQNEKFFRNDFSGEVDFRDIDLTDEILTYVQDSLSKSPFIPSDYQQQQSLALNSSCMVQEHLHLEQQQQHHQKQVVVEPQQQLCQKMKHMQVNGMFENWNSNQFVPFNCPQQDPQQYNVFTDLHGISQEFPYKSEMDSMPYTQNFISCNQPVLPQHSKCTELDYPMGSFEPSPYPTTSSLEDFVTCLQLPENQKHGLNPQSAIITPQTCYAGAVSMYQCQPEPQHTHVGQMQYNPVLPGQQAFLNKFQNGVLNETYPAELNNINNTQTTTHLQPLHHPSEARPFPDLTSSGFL
GAA850 FXN act – FXN promoter activators, primary screen, cell-based, luciferase luminescence, HEK293 lucGAA850 | HEK293 lucGAA850 FXN promoter luciferase reporter, 24 h; percent of 10 µM SAHA response | hit rate 0.56% among 360,000 | activation, % at 6 µM;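 active = activation above the average of all compounds screened plus 3 SD, cutoff fixed separately per campaign, cut at about 7.5% in these data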;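 also: 0% = DMSO wells and 100% = 10 µM SAHA wells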
HSF1 inhib – HSF1 inhibitors in luciferase reporter cells, primary screen, cell-based, NIH3T3, luminescence; AID 2098, 2009; NIH3T3-HGL HSE-luciferase, MG132-induced, luminescence 8 h; hits give low values; activity change, negative = inhibition, % at 7.5 µM (by protocol); hit rate 0.77% among 300,000;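 active = more than half of replicate wells show activity change below -50%, luminescence cut by over half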;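 also: luciferase reports HSF-1 transcriptional activity via heat shock element; 0% = median of DMSO wells and -100% = zero luminescence signal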
GAA30 counter – GAA30 FXN promoter activators, confirmation, counter-screen for GAA850 frataxin promoter activator project, cell-based, luminescence, HEK293, lucGAA30, triplicate; shares compounds with GAA850 FXN act; HEK293 lucGAA30 FXN promoter luciferase, 24 h; DMSO = 0%, 5 µM ipriflavone = 100%; activation, % at 6 µM; hit rate 66% among 1,900;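 active = mean activation above the mean of solvent-only control wells plus 3 SD, cut at about 22% in these data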;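 also: counterscreen of GAA850 promoter hits where activity marks nonselective or luminescence artifacts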
GAA850 confirm – FXN GAA850 promoter activators in reporter cells, confirmation, cell-based, luminescence, HEK293 lucGAA850, triplicate | activation, % at 6 µM | shares compounds with GAA850 FXN act | HEK293 lucGAA850 FXN promoter luciferase reporter, 24 h; 100% = activation by SAHA | AID 588351, 2011 | hit rate 86% among 1,900;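 active = mean activation above a set limit taken from the primary screen, cut at about 8% in these data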;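 also: 0% = DMSO wells and 100% = 10 µM SAHA wells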
* hit, by the source's call; . = not tested or not shown.

SMILES | HSF-1 act | AHR act | GAA850 FXN act | HSF1 inhib | GAA30 counter | GAA850 confirm
COc1ccccc1-c1ccc2c(c1)C(C)(Cc1ccccc1C#N)C(=O)N2 (stereo unspecified) | . | . | 7 | . | . | .
CS(=O)(=O)c1ccc(C(=O)OCC(=O)Nc2cccnc2Cl)cc1[N+](=O)[O-] | . | 2 | 8.0* | . | 31* | 20*
CC(C)COc1ccc(CNC(=S)N/N=C/c2ccc([N+](=O)[O-])cc2)cc1 | -2 | 2 | 1 | 6 | . | .
COc1ccccc1N1CCN(c2cc(=O)n(-c3ccc(Br)cc3)c(=O)[nH]2)CC1 | . | 1 | 11* | . | 19 | 12*
O=C(COC(=O)CCCNC(=O)c1ccc(Cl)cc1)Nc1ccc(Br)cc1 | -15 | 0 | 2 | 3 | . | .
O=C(Nc1cccc(C(=O)NC2CCCC2)c1)c1ccccc1 | 2 | 11 | 0 | -3 | . | .
CC(C)n1c(CN(C)c2ccccc2)nc2ccccc21 | 26 | 5 | 1 | 3 | . | .
Cc1cc(C(=O)Nc2sc3c(c2C#N)CCC3)no1 | 20 | 19 | 1 | 15 | . | .
COc1cc(C2NCCc3c2[nH]c2ccccc32)ccc1OC(C)C (stereo unspecified) | -20 | 12 | . | -6 | . | .
CCN1C(=O)[C@H]2[C@@H](c3ccc(C)cc3)N3C(=O)N(c4cccc(Cl)c4)C(=O)[C@@]3(CC(C)C)[C@H]2C1=O | -6 | 6 | 17* | 3 | 26* | 12*
CCN=c1scc(-c2ccccc2)n1/N=C/c1ccccn1 | -17 | -12 | -7 | -10 | . | .
Cc1cccc(NC(=S)NCc2ccc3c(c2)OCO3)c1 | 23 | 4 | 2 | 8 | . | .
COCCCN(C(=S)NC(=O)C12CC3CC(CC(C3)C1)C2)c1c(N)n(Cc2ccccc2)c(=O)[nH]c1=O | 2 | 2 | 8.4* | -5 | 13 | 8.2*
CC(C)(C)c1ccc(OCc2nc(-c3ccccn3)no2)c(Br)c1 | 4 | 26 | 4 | 7 | . | .
O=C(COc1cc(F)ccc1[N+](=O)[O-])Nc1ccc2c(c1)OCO2 | . | -4 | 5 | . | . | .
Cc1ccc(C)c(NC(=O)c2cc(=O)c3ccccc3o2)c1 | 9 | 12 | 2 | 0 | . | .
O=c1[nH]c(=O)n(Cc2ccc(Oc3ccccc3)cc2)cc1Br | 0 | 1 | 3 | -3 | . | .
Cc1c(C(=O)NCc2cccc(Cl)c2)sc(=O)n1Cc1cccc(F)c1 | . | . | 12* | . | 16 | 6
COC(=O)N=Nc1c(O)[nH]c2ccc(Br)cc12 | 6 | 70* | 10* | 1 | 144* | 32*
O=C(CCl)Nc1cccn2ncnc12 | -6 | 1 | 1 | -4 | . | .
CC(C)C[C@@]12C(=O)N(c3cccc(Cl)c3)C(=O)N1[C@H](c1ccc(F)cc1)[C@@H]1C(=O)N(C3CCCCC3)C(=O)[C@@H]12 | -6 | 0 | 12* | 11 | 21 | 20*
CN(/N=C/c1cccnc1)c1cnc2ccccc2n1 | 48 | 32 | 9.3* | 18 | 132* | 34*
CC(=O)OC1CCC2(C)C(COc3ccc4ccc(=O)oc4c3)C(C)(O)CCC2C1(C)C (stereo unspecified) | 16 | 2 | 12* | 6 | -4 | 17*
COc1ccc(-n2c(-c3cc(-c4ccccc4)sc3N)n[nH]c2=S)cc1 | 15 | 1 | 5 | 13 | . | .
NC(=S)NN=C1c2ccccc2-c2cc(Br)ccc21 | . | . | 11* | . | 17 | 14*
CCOc1cccc(Nc2cc3n(c(=O)n2)CCc2cc(OC)c(OC)cc2-3)c1 | 11 | 6 | 9.6* | 0 | 22 | 12*
COC(=O)[C@@]1(C)[C@H]2C(=O)N(Cc3ccccc3)C(=O)[C@H]2[C@H]2CN=C(SCc3ccccc3)N21 | . | . | 16* | . | 33* | 16*
